Where “and” joins values, the source holds several entries; their conditions need not be identical. Equal values may be shown once. The panel holds about 79,000 compounds, 15% with a hit somewhere; the sample as a whole holds those more often. The source holds several records for some structures; these can differ, active in one and inactive in another. Calls of active or inactive are those of the source. Cut-off read from the data, not from the text of the source: active = growth inhibition above about 70%; inactive = the rest.
Columns and labels:
[1] = NCI Yeast Anticancer Drug Screen. Data for the rad52 strain (AID 147);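 note: 0% = growth of vehicle-treated control cultures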; conditions: S. cerevisiae rad52 mutant growth inhibition, stronger effect = higher value
Summary of the method: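 Yeast strain carrying a DNA damage repair alteration was exposed to test compounds. Growth inhibition was measured relative to vehicle-treated controls.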

[2] = NCI Yeast Anticancer Drug Screen. Data for the wt1 strain (AID 149);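 note: 0% = growth of vehicle-treated wt1 cultures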; conditions: S. cerevisiae wt1 strain (SPY 50644) growth inhibition, stronger effect = higher value
Summary of the method: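 Readout: yeast growth inhibition, normalised to vehicle controls, in the wt1 strain exposed to test compounds.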

[3] = NCI Yeast Anticancer Drug Screen. Data for the mgt1 strain (AID 153); conditions: S. cerevisiae mgt1 mutant growth inhibition, stronger effect = higher value
Summary of the method: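 Yeast mgt1 strain (DNA repair/cell-cycle alteration panel) exposed to compounds; growth inhibition measured relative to vehicle-treated controls.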

[4] = NCI Yeast Anticancer Drug Screen. Data for the rad50 strain (AID 155);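 note: 0% = growth of vehicle-only cultures of the same strain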; conditions: S. cerevisiae rad50 strain growth inhibition, stronger effect = higher value
Summary of the method: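 Compounds were tested on a yeast strain with an engineered DNA damage repair alteration; the reported value is growth inhibition normalised to vehicle treatment.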

[5] = NCI Yeast Anticancer Drug Screen. Data for the mec2-1 strain (AID 157); conditions: S. cerevisiae mec2-1 strain, stronger effect = higher value
Summary of the method: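 mec2-1 yeast strain, carrying an alteration in DNA damage repair or cell cycle control, was exposed to compounds; growth inhibition was measured relative to vehicle-treated controls.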

[6] = NCI Yeast Anticancer Drug Screen. Data for the rad14 strain (AID 159);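 note: 0% = growth of vehicle-treated control cultures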; conditions: S. cerevisiae rad14 strain growth inhibition, stronger effect = higher value
Summary of the method: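 Compound-treated yeast with a defined DNA-repair lesion; growth inhibition normalised to vehicle-treated cultures.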

[7] = NCI Yeast Anticancer Drug Screen. Data for the sgs1 mgt1 strain (AID 161);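 note: 0% = growth of cultures given vehicle only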; conditions: S. cerevisiae sgs1 mgt1 strain, stronger effect = higher value
Summary of the method: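 Compounds are added to genetically altered yeast, and growth is compared with cultures given vehicle alone to give percent inhibition.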

[8] = NCI Yeast Anticancer Drug Screen. Data for the CLN2oe strain (AID 163);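 note: 0% = growth of vehicle-only control cultures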; conditions: S. cerevisiae CLN2oe strain, stronger effect = higher value
Summary of the method: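 Yeast cells carrying a defined cell-cycle control alteration were exposed to test compounds. Growth inhibition was scored against vehicle-treated control cultures.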

[9] = NCI Yeast Anticancer Drug Screen. Data for the cln2 rad14 strain (AID 165);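 note: 0% = growth equal to vehicle treated cultures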; conditions: S. cerevisiae cln2 rad14 strain, stronger effect = higher value
Summary of the method: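 Yeast carrying cln2 and rad14 alterations (cell cycle control and DNA damage repair) were exposed to compounds. Growth inhibition was measured against vehicle-treated controls.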

[10] = NCI Yeast Anticancer Drug Screen. Data for the bub3 strain (AID 167); conditions: S. cerevisiae bub3 mutant strain, stronger effect = higher value
Summary of the method: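 Growth of a checkpoint-deficient yeast mutant is measured after compound exposure. Values represent inhibition relative to vehicle.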

[11] = NCI Yeast Anticancer Drug Screen. Data for the wt2 strain (AID 169);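 note: 0% = growth of vehicle-treated yeast cultures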; conditions: S. cerevisiae wt2 strain growth inhibition, stronger effect = higher value
Summary of the method: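 Yeast cells were exposed to test compounds, and growth inhibition was measured relative to vehicle-treated controls.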

[12] = NCI Yeast Anticancer Drug Screen. Data for the mlh1 strain (AID 171);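 note: 0% = growth of vehicle-treated control cultures of the same strain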; conditions: S. cerevisiae mlh1 strain growth inhibition, stronger effect = higher value
Summary of the method: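 Yeast carrying a defined genetic alteration in DNA damage repair or cell cycle control were exposed to test compounds. Growth inhibition was measured relative to vehicle-treated controls.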

[13] = NCI Yeast Anticancer Drug Screen. Data for the sgs1 strain (AID 173);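 note: 0% = growth of vehicle-only control cultures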; conditions: S. cerevisiae sgs1 mutant, stronger effect = higher value
Summary of the method: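 Yeast mutant strains carrying defined defects in DNA damage repair or cell cycle control were exposed to test compounds. Growth inhibition was scored against vehicle-treated controls.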

[14] = NCI Yeast Anticancer Drug Screen. Data for the mlh1 rad18 strain (AID 175); conditions: S. cerevisiae mlh1 rad18 strain growth inhibition, stronger effect = higher value
Summary of the method: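 Growth inhibition of the yeast strain was measured after compound exposure and expressed relative to vehicle-treated controls. The strain carries defined defects in DNA damage repair.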

[15] = NCI Yeast Anticancer Drug Screen. Data for the rad18 strain (AID 177); conditions: S. cerevisiae rad18 mutant growth inhibition, stronger effect = higher value
Summary of the method: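 Yeast carrying a defined DNA damage repair alteration were exposed to compounds. Growth inhibition was expressed relative to vehicle-treated controls.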

[16] = at 5.0 µM (retest, dose inferred, filed as 0.5)
[17] = at 50.0 µM (retest, dose inferred, filed as 5.0)

Measured: growth inhibition

CC1=CC(=C(c2ccc(N)cc2)c2ccc(N)cc2)C=CC1=N
38% (inactive) and 93% (active): [4]; [17]
inactive: [1]; at 1.2 µM 20% | [1]; at 3.7 µM 49% | [1]; at 11.0 µM 47% | [1]; at 33.0 µM 32% | [2]; at 1.2 µM 0% | [2]; at 3.7 µM -1% | [2]; at 11.0 µM 7% | [2]; at 33.0 µM 2% | [2]; at 100.0 µM 19% | [3]; at 1.2 µM -9% | [3]; at 3.7 µM 1% | [3]; at 11.0 µM -8% | [3]; at 33.0 µM 4% | [4]; at 1.2 µM -2% | [4]; at 3.7 µM 17% | [4]; [16] 21% and 1% | [4]; at 11.0 µM 17% | [4]; at 33.0 µM 7% | [4]; at 50.0 µM 32.7% and 35.3% | [5]; at 1.2 µM 7% | [5]; at 3.7 µM 2% | [5]; [16] 14% and -7% | [5]; at 11.0 µM -1% | [5]; at 33.0 µM -6% | [5]; at 50.0 µM 58.7% and 12.3% | [6]; at 1.2 µM -9% | [6]; at 3.7 µM 0% | [6]; at 11.0 µM -4% | [6]; at 33.0 µM -4% | [7]; [16] 15% and 2% | [7]; [17] 30% and 50% | [7]; at 50.0 µM 59.5% and 48.1% | [8]; at 1.2 µM 22% | [8]; at 3.7 µM 43% | [8]; at 11.0 µM 39% | [8]; at 33.0 µM 23% | [9]; [16] 1% and -1% | [9]; [17] 42% and 61% | [9]; at 50.0 µM 34% and -84.5% | [10]; at 1.2 µM -12% | [10]; at 3.7 µM 8% | [10]; [16] 18% and -1% | [10]; at 11.0 µM 8% | [10]; at 33.0 µM 12% | [10]; at 50.0 µM 58.8% and 24.9% | [11]; at 1.2 µM -18% | [11]; at 3.7 µM -13% | [11]; at 11.0 µM -12% | [11]; at 33.0 µM -6% | [12]; at 1.2 µM 1% | [12]; at 3.7 µM -4% | [12]; at 11.0 µM 1% | [12]; at 33.0 µM -3% | [13]; at 1.2 µM 11% | [13]; at 3.7 µM 18% | [13]; at 11.0 µM 4% | [13]; at 33.0 µM 11% | [14]; [16] 9% and -3% | [14]; at 50.0 µM 66% and 61.9% | [15]; at 1.2 µM 6% | [15]; at 3.7 µM 4% | [15]; at 11.0 µM -22% | [15]; at 33.0 µM 9%
54% (inactive) and 75% (active): [14]; [17]
active: [1]; at 100.0 µM 91% | [3]; at 100.0 µM 76% | [4]; at 100.0 µM 82% | [5]; [17] 89% and 80% | [5]; at 100.0 µM 73% | [6]; at 100.0 µM 74% | [8]; at 100.0 µM 78% | [10]; [17] 90% and 76% | [10]; at 100.0 µM 88% | [11]; at 100.0 µM 94% | [12]; at 100.0 µM 81% | [13]; at 100.0 µM 77% | [15]; at 100.0 µM 81%
